Data as given in PubChem BioAssay.

Legend:
[1] = test system: Human papillomavirus type 1a protein E7 (residues 44-93); assay: HPV1a E7 fragment binders on microarrays, primary screen, biochemical, small-molecule microarray, residues 44-93, 635 nm fluorescence (AID 1108); conditions: small-molecule microarray binding, fluorescence 635 nm; higher = more signal;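 further: E7 fragment applied at 1 µg/mL in TBST for 1 h at 4 C; score combines spot fluorescence with its signal to noise ratio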
[2] = modulators of HCV replicon luciferase signal, primary screen, HCV replication inhibitor project, Huh7 cells, luciferase reporter (AID 1109); conditions: 48 h, higher = more signal;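 further: huh7 hepatoma cells harbouring a luciferase neomycin HCV replicon reporter; luciferase luminescence as measure of HCV replicon replication; test concentration not given here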
[3] = molecular target: Left-right determination factor 2 (Homo sapiens) (UniProt O00292); assay: LEFTY2 binders on small-molecule microarrays, primary screen, biochemical, small-molecule microarray, 635 nm fluorescence scan (AID 1110); conditions: LEFTY2 binding, higher = more signal
Chain of Left-right determination factor 2 (Homo sapiens) (O00292 whole entry, looked up): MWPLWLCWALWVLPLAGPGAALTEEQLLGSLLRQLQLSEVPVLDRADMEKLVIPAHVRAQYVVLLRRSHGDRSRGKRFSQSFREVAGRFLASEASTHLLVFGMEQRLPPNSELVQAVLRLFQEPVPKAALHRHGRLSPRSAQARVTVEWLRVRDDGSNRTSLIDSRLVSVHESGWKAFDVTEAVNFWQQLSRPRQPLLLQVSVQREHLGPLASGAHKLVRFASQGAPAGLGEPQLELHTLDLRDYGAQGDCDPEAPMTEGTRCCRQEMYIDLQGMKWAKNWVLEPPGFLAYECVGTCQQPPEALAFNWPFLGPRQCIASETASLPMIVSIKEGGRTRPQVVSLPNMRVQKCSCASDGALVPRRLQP

[4] = molecular target: Calmodulin-1 (Homo sapiens) (UniProt P0DP23); assay: CALM1 binders on microarrays, EGTA buffer, profiling panel, biochemical, small-molecule microarray, Cy5-labelled CALM1 (AID 1111); conditions: Cy5-CALM1 binding fluorescence, higher = more signal;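 further: labelled calmodulin applied in Tris saline Tween buffer holding calcium plus EGTA and DTT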
[5] = molecular target: Calmodulin-1 (Homo sapiens) (UniProt P0DP23); assay: calcium-bound CALM1 binders on microarrays, profiling panel, artefact control for SMM control-protein annotation, biochemical, small-molecule microarray, Cy5-labelled CALM1, plus calcium (AID 1112); conditions: Cy5-CALM1 binding fluorescence, higher = more signal;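 further: score merges spot fluorescence with signal to noise from triplicate slides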
[6] = small-molecule microarray binders of probe aWnt5a, primary screen, biochemical, biotinylated probe, 635/667 nm fluorescence (AID 1113); conditions: higher = more signal;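 further: score merges 667 nm fluorescence intensity with signal-to-noise per printed feature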
[7] = small-molecule microarray binders of probe aShh, primary screen, biochemical, biotinylated probe, 635/667 nm fluorescence (AID 1114); conditions: higher = more signal;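 further: probe is biotin-labelled aShh protein from a stem cell growth factor screen; measures binding of labelled protein to compounds printed on the slide; score merges feature fluorescence at 667 nm with signal-to-noise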
[8] = small-molecule microarray binders of probe aNog, primary screen, biochemical, biotinylated probe, 635/667 nm fluorescence (AID 1115); conditions: higher = more signal;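 further: probe is biotinylated aNog protein used at 0.15 µg/mL for 1 h at 4 C; z-score combines 667 nm fluorescence of each spot with its signal to noise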
[9] = molecular target: Torsin-1A-interacting protein 1 (Homo sapiens) (UniProt Q5JTV8); assay: LAP1 binders from COS7 cell lysate, primary screen, small-molecule microarray, 635/667 nm fluorescence (AID 1116); conditions: COS7-hLAP1 lysate binding, 635 nm fluorescence, higher = more signal
Chain of Torsin-1A-interacting protein 1 (Homo sapiens) (Q5JTV8 whole entry, looked up): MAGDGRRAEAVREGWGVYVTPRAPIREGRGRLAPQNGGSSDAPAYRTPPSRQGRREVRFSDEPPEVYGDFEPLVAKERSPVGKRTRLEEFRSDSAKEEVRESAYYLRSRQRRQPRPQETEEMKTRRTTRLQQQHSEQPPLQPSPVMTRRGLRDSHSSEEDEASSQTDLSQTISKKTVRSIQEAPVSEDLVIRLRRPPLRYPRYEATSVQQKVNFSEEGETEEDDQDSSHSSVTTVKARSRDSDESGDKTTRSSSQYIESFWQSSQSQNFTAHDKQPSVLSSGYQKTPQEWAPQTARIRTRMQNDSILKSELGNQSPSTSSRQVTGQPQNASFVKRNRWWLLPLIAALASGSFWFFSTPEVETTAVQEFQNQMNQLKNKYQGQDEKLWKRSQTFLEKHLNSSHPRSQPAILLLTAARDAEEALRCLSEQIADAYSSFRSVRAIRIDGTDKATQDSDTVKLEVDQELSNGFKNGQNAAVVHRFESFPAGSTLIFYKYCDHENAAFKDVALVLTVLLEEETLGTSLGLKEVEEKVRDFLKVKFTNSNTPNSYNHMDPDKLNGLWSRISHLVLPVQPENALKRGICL

[10] = molecular target: Alpha-bungarotoxin (Bungarus multicinctus) (UniProt P60615); assay: alpha-bungarotoxin binders on microarray, profiling panel, artefact control for SMM control protein annotation, biochemical, small-molecule microarray, Alexa647 label, 635/667 nm fluorescence (AID 1117); conditions: alpha-BTX-A647 binding fluorescence, higher = more signal
Chain of Alpha-bungarotoxin (Bungarus multicinctus) (P60615 whole entry, looked up): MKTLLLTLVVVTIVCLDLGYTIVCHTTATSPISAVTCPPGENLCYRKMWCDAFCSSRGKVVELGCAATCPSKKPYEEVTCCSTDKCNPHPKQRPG

Row | Structure (SMILES) | composite z-score [1] | z-score [2] | composite z-score [3] | composite z-score [4] | composite z-score [5] | composite z-score [6] | composite z-score [7] | composite z-score [8] | composite z-score [9] | composite z-score [10]
1 | Cc1ccc(S[C@]2(C(=O)NCC(C)C)CC(=O)N(Cc3ccccc3Cl)[C@@H]2c2ccc(CO)cc2)cc1 | -0.411 | -1.73 | -1.46 | -0.476 | -0.115 | -0.228 | -0.181 | -0.618 | -1.08 | 0.86
2 | CC(C)CNC(=O)[C@@H]1c2ccccc2C(=O)N(Cc2cc(C(F)(F)F)cc(C(F)(F)F)c2)[C@H]1c1ccc(CO)cc1 | -0.337 | -0.195 | -0.488 | -0.128 | 0.401 | 0.0437 | -0.155 | -0.247 | -0.0708 | -0.141
3 | CCCCCN1CC=CC23O[C@@H]4C=CCOC(=O)[C@@H]4[C@H]2C(=O)N(CCCO)[C@@H]3C1=O (stereo not given in full) | 1.35 | -0.538 | -0.642 | -0.568 | 0.487 | -0.204 | -0.0709 | 0.0707 | 2.65 | -0.339
4 | COC(=O)[C@@]1(Cc2ccccc2)N=C(c2ccc(OCCCO)cc2)O[C@H]1c1ccccc1N=[N+]=[N-] | 1.33 | -0.749 | 0.241 | -0.203 | -1.07 | -0.0405 | 0.297 | 0.781 | 2.83 | 0.778
5 | COCC(=C=CC[C@H](O)c1ccc(OCCO)cc1)C[C@H](O)c1cc(Cl)cc(Cl)c1O | 1.35 | -3.96 | 0.628 | -0.281 | -0.814 | -0.0108 | 0.678 | 0.277 | 0.163 | 0.155
6 | COCCOC(=O)N1C(=O)[C@@]2(c3cc(C#CC4=CCCCC4)ccc31)[C@H](C(=O)NC[C@H](O)c1ccccc1)[C@H]1C(=O)O[C@H](c3ccccc3)[C@H](c3ccccc3)N1[C@@H]2c1ccc(O)cc1 | 1.38 | -1.84 | 0.693 | 1.1 | 0.274 | -0.163 | -0.0055 | 0.996 | 0.949 | 1.13
7 | CC(C)C[C@@H]1NC(=O)[C@H]2C[C@@H](C(=O)NCCCCCNC(=O)CS)[C@@H](c3cccc(OCCO)c3)N2C1=O | 1.38 | -0.265 | 1.25 | 0.193 | -0.364 | -0.194 | -0.358 | -0.0428 | 0.698 | 0.812
8 | C=CCOC(=O)[C@H]1[C@@H]2C(=O)O[C@@H](c3ccccc3)[C@@H](c3ccccc3)N2[C@@H](c2ccc(OCCOC(=O)[C@@H]3C[C@@H]4C(=O)N5CCC[C@H]5C(=O)N4[C@@H]3c3ccc(O)cc3)cc2)[C@]12C(=O)Nc1ccccc12 | 1.4 | -1.81 | 0.677 | 0.823 | 0.0257 | -0.1 | 0.0121 | -0.467 | 0.808 | 1.18
9 | C=CCC(OC(C)=O)[C@@H]1[C@@H](N(Cc2ccc(-c3cccc(C(F)(F)F)c3)o2)C(=O)c2ccc(C)cc2)c2cc(OCCCO)ccc2N1C(=O)c1ccc(-c2ccccc2)cc1 (stereo not given in full) | -0.734 | -0.094 | -0.0524 | -0.201 | -0.147 | -0.124 | -0.16 | -0.363 | -0.178 | -0.286
10 | CS(=O)(=O)CCOC(=O)C1=CC(c2ccc(CO)cc2)=CC(C2CC2)N(Cc2cc3c(cc2Br)OCO3)C=C1C(=O)OCCS(C)(=O)=O (stereo not given) | 1.41 | -2.3 | 0.462 | 1.38 | 0.23 | -0.0124 | 0.171 | 0.446 | 1.18 | 1.77
11 | C[C@]1(C(=O)NCc2ccccc2)c2ccccc2C(=O)N(Cc2cc(F)cc(C(F)(F)F)c2)[C@H]1c1ccc(CO)cc1 | 0.376 | -0.44 | -1.57 | -0.595 | 0.173 | -0.0685 | 0.0469 | -0.427 | -0.168 | 0.0471
12 | [N-]=[N+]=NCc1ccccc1C[C@]1(C(=O)NCC(O)CO)N=C(c2ccc(OCCCO)cc2)O[C@H]1c1ccccc1N=[N+]=[N-] (stereo not given in full) | 1.38 | -1.47 | -1.22 | 1.03 | 1.04 | 0.0633 | 0.14 | 1.18 | 1.4 | 1.75
13 | CC(C)(C)OC(=O)CC[C@]1(C(=O)N2CCCCC2)N=C(c2ccc(OCCCO)cc2)O[C@H]1c1ccccc1N=[N+]=[N-] | 1.43 | 0.6 | 0.376 | 2.25 | 1.38 | 0.152 | -0.385 | 0.207 | 1.47 | 0.823
14 | CCCCC=C[C@@H](NC(=O)c1cccs1)c1ccccc1 | 0.861 | -2.74 | -0.286 | 0.524 | 0.906 | -0.124 | 0.166 | -0.269 | 0.159 | 0.748
15 | O=C1N(CCS(=O)(=O)c2ccccc2)c2ccccc2C[C@@]12COC(c1ccc(OCCCO)cc1)=N2 | 1.09 | -1.49 | 0.428 | 0.417 | 0.445 | 0.152 | 0.0124 | 0.69 | 0.99 | -0.103
16 | CC(C)c1ccc(NN2C(C(O)c3ccc(N(C)C)cc3)C=CC3C(=O)N(c4ccccc4)C(=O)C32)cc1 (stereo not given) | 1.42 | 1.61 | 0.0148 | 1.44 | 0.176 | 0.0317 | 0.13 | 0.842 | 0.488 | 1.73
17 | C=CCNC(=O)[C@@H]1[C@H]2C(=O)O[C@H](c3ccccc3)[C@H](c3ccccc3)N2[C@H](c2ccc(OCCO)cc2)[C@@]12C(=O)Nc1ccccc12 | 1.39 | -1.72 | 0.302 | 0.705 | -0.495 | -0.0179 | 0.0469 | -0.543 | 1.55 | 1.05
